Records with an inconclusive call do not appear. The source made the active and inactive calls. The call rests on the fitted dose curve; in most records, active means well fitted curve in the direction sought with a large enough effect in the repeat runs; inconclusive means weak or mixed curves; inactive means no such curve, though single readings can be large; an effect the other way counts as inactive or inconclusive.
Tests used:
[1] = A CellTox Green Cytotoxicity Assay to monitor cytotoxicity in HEK293 cells - 40 hour (AID 1224871); further: nearly all actives have a fitted effect of over 45% in size
Outline: (§1)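 Fluorescence intensity, read at 0, 8, 16, 24, 32 and 40 h of compound treatment, reflected dye binding to DNA of dead HEK293 cells; compounds (23 nL, DMSO) were added 5 h after plating cells with reagent.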

[2] = qHTS RealTime-Glo MT Cell Viability Assay in HEK293 cells - 16 hour (AID 1224872); further: nearly all actives have a fitted effect of over 50% in size; further: potency means the concentration at half of the fitted maximal effect
Outline: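 Quantitative high-throughput screen of the Tox21 10K library in HEK293: cells and RealTime-Glo reagents plated together, compound added at 5 h, luminescence monitored through 40 h at 37 C.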

[3] = qHTS RealTime-Glo MT Cell Viability Assay in HEK293 cells - 40 hour (AID 1224874); conditions: RealTime-Glo luminescence; max response: hits give low values; further: nearly all actives have a fitted effect of over 50% in size; further: potency means the concentration at half of the fitted maximal effect
Outline: (§2)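 Viable HEK293 cells reduce a cell-permeant prosubstrate; the product diffuses out and is consumed by NanoLuc in the medium to give light. Compounds went in after a 5 h incubation and plates were read over the treatment course.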

[4] = A CellTox Green Cytotoxicity Assay to monitor cytotoxicity in HEK293 cells - 24 hour (AID 1224875); further: series mostly up to about 77 µM; nearly all actives have a fitted effect of over 45% in size
Outline: as §1

[5] = A CellTox Green Cytotoxicity Assay to monitor cytotoxicity in HepG2 cells - 16 hour (AID 1224876); further: nearly all actives have a fitted effect of over 45% in size
Outline: (§3)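 Using 1536-well format, dye-containing HepG2 suspension was seeded, allowed 5 h at 37 C/5% CO2, dosed by pintool with compounds, positive and negative controls, and imaged for fluorescence across 40 h.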

[6] = qHTS RealTime-Glo MT Cell Viability Assay in HepG2 cells - 32 hour (AID 1224877); further: nearly all actives have a fitted effect of over 55% in size
Outline: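 Compound treatment began 5 h after plating HepG2 cells (600/well) with NanoLuc luciferase and prosubstrate. Plates stayed at 37 C for 40 h; luminescence was captured at six time points, 0 h through 40 h.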

[7] = A CellTox Green Cytotoxicity Assay to monitor cytotoxicity in HepG2 cells - 24 hour (AID 1224878); further: nearly all actives have a fitted effect of over 45% in size
Outline: as §3

[8] = A CellTox Green Cytotoxicity Assay to monitor cytotoxicity in HepG2 cells - 40 hour (AID 1224879); further: nearly all actives have a fitted effect of over 40% in size
Outline: as §3

[9] = qHTS RealTime-Glo MT Cell Viability Assay in HEK293 cells - 0 hour (AID 1224880)
Outline: as §2

[10] = qHTS RealTime-Glo MT Cell Viability Assay in HepG2 cells - 8 hour (AID 1224873); further: nearly all actives have a fitted effect of over 55% in size
Outline: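 HepG2 cells mixed with RealTime-Glo MT reagents (NanoLuc plus cell-permeant prosubstrate) were seeded at 600 cells/well, incubated 5 h at 37 C/5% CO2, then pinned with compounds in DMSO; nonlytic luminescence tracked viability during 40 h treatment.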
On the % scale 0 is the no-effect control and ±100 the full control effect.

CN/C(=N\[N+](=O)[O-])NCc1cnc(Cl)s1
inactive: Potency [1] | Potency [2] | max response [3] -7.42% | Potency [4] | Potency [5] | Potency [6] | Potency [7] | Potency [8] | Potency [9]

C[C@H]1[C@H](c2ccc(Cl)cc2)SC(=O)N1C(=O)NC1CCCCC1
inactive: Potency [1] | Potency [4] | Potency [5] | Potency [6] | Potency [7] | Potency [8] | Potency [9]
active: Potency [2] 38.9 µM | Potency [3] 43.6 µM

CC1CN1 (centres undefined)
inactive: Potency [1] | Potency [2] | Potency [10] | Potency [4] | Potency [5] | Potency [6] | Potency [7] | Potency [8] | Potency [9]

ClC1(Cl)C2(Cl)C3(Cl)C4(Cl)C(Cl)(Cl)C5(Cl)C3(Cl)C1(Cl)C5(Cl)C24Cl (centres undefined)
inactive: Potency [1] | Potency [2] | max response [3] -13.1% | Potency [4] | Potency [5] | Potency [6] | Potency [7] | Potency [8] | Potency [9]

Oc1ccc(Cl)c(Cl)c1
inactive: Potency [1] | Potency [2] | max response [3] -18.2% | Potency [4] | Potency [5] | Potency [6] | Potency [7] | Potency [8]

CCCCC(CC)COC(=O)OOC(C)(C)C (centres undefined)
inactive: Potency [1] | Potency [2] | max response [3] 0.0606% | Potency [4] | Potency [5] | Potency [6] | Potency [7] | Potency [8] | Potency [9]

CC(=O)[O-].CC(=O)[O-].[Co+2]
inactive: Potency [1] | Potency [2] | Potency [10] | Potency [4] | Potency [5] | Potency [6] | Potency [7] | Potency [8] | Potency [9]

c1cc[n+]2c(c1)-c1cccc[n+]1CC2
inactive: Potency [1] | Potency [2] | Potency [10] | Potency [4] | Potency [5] | Potency [6] | Potency [7] | Potency [8] | Potency [9]

COc1c2c(cc3c1OCO3)CCN(C)C2
inactive: Potency [1] | Potency [2] | max response [3] -9.04% | Potency [4] | Potency [5] | Potency [6] | Potency [7] | Potency [8] | Potency [9]

COc1cnc(OC)n2nc(NS(=O)(=O)c3c(OCC(F)F)cccc3C(F)(F)F)nc12
inactive: Potency [1] | Potency [2] | Potency [10] | Potency [4] | Potency [5] | Potency [6] | Potency [7] | Potency [8] | Potency [9]

[O-][Cl+3]([O-])([O-])O
inactive: Potency [1] | Potency [2] | max response [3] 7.85% | Potency [4] | Potency [5] | Potency [6] | Potency [7] | Potency [8] | Potency [9]

CC(=O)O.CC(=O)O.CC(=O)O.CC(=O)O.CC(=O)O.CC(=O)O.CC(=O)O.O.O.[Cr].[Cr].[Cr]
inactive: Potency [1] | Potency [2] | Potency [10] | Potency [4] | Potency [5] | Potency [6] | Potency [8] | Potency [9]

Clc1cc(Cl)c(-c2cc(Cl)c(Cl)cc2Cl)cc1Cl
inactive: Potency [1] | Potency [2] | Potency [10] | Potency [4] | Potency [5] | Potency [6] | Potency [7] | Potency [8] | Potency [9]

CCCCC(CC)COC(=O)c1ccccc1C(=O)OCC(CC)CCCC (centres undefined)
inactive: Potency [1] | Potency [2] | Potency [10] | Potency [4] | Potency [5] | Potency [6] | Potency [7] | Potency [8] | Potency [9]

CC(C)NCC(O)c1ccccc1Cl (centres undefined)
inactive: Potency [1] | Potency [2] | Potency [10] | Potency [4] | Potency [5] | Potency [6] | Potency [8] | Potency [9]

Cc1ccccc1OP(=O)(Oc1ccccc1C)Oc1ccccc1C
inactive: Potency [1] | Potency [2] | Potency [10] | Potency [4] | Potency [5] | Potency [6] | Potency [7] | Potency [8] | Potency [9]

[Cl-].[Cl-].[Sn+2]
inactive: Potency [1] | Potency [2] | Potency [10] | Potency [4] | Potency [5] | Potency [6] | Potency [8] | Potency [9]

CNC(=O)/C=C(\C)OP(=O)(OC)OC
inactive: Potency [1] | Potency [2] | Potency [10] | Potency [4] | Potency [5] | Potency [6] | Potency [7] | Potency [8] | Potency [9]

CCn1cc[n+](C)c1 (tested in a mixture with another compound)
inactive: Potency [1] | Potency [2] | Potency [10] | Potency [4] | Potency [5] | Potency [6] | Potency [8] | Potency [9]

CN1CCc2cc3c(cc2C1O)OCO3 (centres undefined)
inactive: Potency [1] | Potency [2] | Potency [10] | Potency [4] | Potency [5] | Potency [6] | Potency [7] | Potency [8] | Potency [9]

[Cl-].[Cl-].[Cl-].[Yb+3]
inactive: Potency [1] | Potency [2] | Potency [10] | Potency [4] | Potency [5] | Potency [6] | Potency [8]

c1csc(-c2ccc(-c3cccs3)s2)c1
inactive: Potency [1] | Potency [2] | Potency [10] | Potency [5] | Potency [6] | Potency [8] | Potency [9]

— PubChem BioAssay (Tox21)
